Experimental data: PubChem BioAssay (Tox21)
Several values for one entry are separate records, joined by “and”; a condition that tells them apart may be missing. Identical values can stand only once. Records with an inconclusive call do not appear. Activity calls are given as the source filed them. Unless noted, the call rests on the fitted dose curve.

How the values were obtained:
[1] = target: Acetylcholinesterase (Homo sapiens) (UniProt P22303); test: Acetylcholinesterase (AChE) small molecule antagonists: colormetric cell-based qHTS assay (AID 1347395); further: nearly all actives have a fitted effect of over 30% in size; further: potency means the concentration at half of the fitted maximal effect
How it was run: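 Endogenous AChE of human neuroblastoma SH-SY5Y cells was measured with an Ellman-type DTNB/acetylthiocholine mix. Compound pretreatment lasted 30 min at 37 C; substrate reaction ran 90 min at 37 C.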

[2] = target: Acetylcholinesterase (Homo sapiens) (UniProt P22303); test: Acetylcholinesterase (AChE) small molecule antagonists: enzyme-based qHTS assay (AID 1347397); conditions: Potency: AChE enzyme activity inhibition; further: nearly all actives have a fitted effect of over 55% in size; further: potency means the concentration at half of the fitted maximal effect
How it was run: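 Human recombinant acetylcholinesterase; substrate acetylthiocholine; thiocholine quantified with DTNB (colorimetric). Compound preincubation 30 min RT; reaction 10 min RT.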

[3] = target: Acetylcholinesterase (Homo sapiens) (UniProt P22303); test: Acetylcholinesterase (AChE) small molecule antagonists: fluorescence cell-based qHTS assay (AID 1347398); conditions: Potency: AChE activity; further: nearly all actives have a fitted effect of over 50% in size; further: potency means the concentration at half of the fitted maximal effect
How it was run: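 Thiocholine generated from acetylthiocholine by SH-SY5Y cell AChE is detected with Thiolite Green (Ex/Em 490/520 nm) after 40 min at room temperature, following 30 min compound pretreatment at 37 C.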

[4] = target: Acetylcholinesterase (Homo sapiens) (UniProt P22303); test: Acetylcholinesterase (AChE) small molecule antagonists: enzyme-based qHTS assay with human liver microsomes (AID 1347399); conditions: Potency: qHTS inhibition; further: nearly all actives have a fitted effect of over 60% in size; further: potency means the concentration at half of the fitted maximal effect
How it was run: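 Recombinant human AChE (50 mU/mL in the enzyme mix) and human liver microsomes (0.25 mg/mL final) were preincubated with compound and NADPH (0.25 mg/mL final) for 30 min at 37 C. Acetylthiocholine/DTNB was then added; thiocholine was read colorimetrically after 10 min at room temperature.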

[5] = target: Cytochrome P450 2C9 (Homo sapiens) (UniProt P11712); test: Cytochrome P450 Family 2 Subfamily C Member 9 (CYP2C9) small molecule antagonists: luciferase reporter qHTS assay (AID 1671198; active means well fitted curve in the direction sought with a large enough effect in the repeat runs; an effect the other way counts as inactive or inconclusive; further: nearly all actives have a fitted effect of over 50% in size; further: potency means the concentration at half of the fitted maximal effect)
How it was run: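 CYP2C9 activity was measured with a P450-Glo proluciferin substrate. Enzyme–substrate mix was held with compound for 10 min at room temperature, then NADPH regeneration solution was added for 1 h at 37C. Luciferin product was read as luminescence.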

[6] = target: Cytochrome P450 1A2 (Homo sapiens) (UniProt P05177); test: Cytochrome P450 Family 1 Subfamily A Member 2 (CYP1A2) small molecule antagonists: luciferase reporter qHTS assay (AID 1671199; active means well fitted curve in the direction sought with a large enough effect in the repeat runs; an effect the other way counts as inactive or inconclusive; further: nearly all actives have a fitted effect of over 50% in size; further: potency means the concentration at half of the fitted maximal effect)
How it was run: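 Signal from luciferin formed by CYP1A2 from a proluciferin substrate is read as luminescence, expressed in relative luminescence units. Compounds sit with enzyme 10 min, NADPH-driven reaction runs 1 h, all at room temperature.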

[7] = target: Cytochrome P450 3A4 (Homo sapiens) (UniProt P08684); test: Cytochrome P450 Family 3 Subfamily A Member 4 (CYP3A4) small molecule antagonists: luciferase reporter qHTS assay (AID 1671201; active means well fitted curve in the direction sought with a large enough effect in the repeat runs; an effect the other way counts as inactive or inconclusive; further: nearly all actives have a fitted effect of over 50% in size; further: potency means the concentration at half of the fitted maximal effect)
How it was run: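 Inhibition of CYP3A4 is measured as loss of light: the enzyme converts a proluciferin substrate to luciferin, detected luminescently. Reaction ran 1 h at room temperature with NADPH regeneration after a 10 min compound preincubation.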

[8] = target: Cytochrome P450 2C19 (Homo sapiens) (UniProt P33261); test: Cytochrome P450 Family 2 Subfamily C Member 19 (CYP2C19) small molecule antagonists: luciferase reporter qHTS assay (AID 1671197; active means well fitted curve in the direction sought with a large enough effect in the repeat runs; an effect the other way counts as inactive or inconclusive; further: nearly all actives have a fitted effect of over 65% in size; further: potency means the concentration at half of the fitted maximal effect)
How it was run: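 Enzyme-substrate mix with proluciferin substrate (P450-Glo CYP2C19 system) preincubated with compounds 10 min at room temperature; NADPH regeneration solution added, 37C for 1 h; detection reagent stops reaction, luminescence read after 20 min. Ketoconazole positive control.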

[9] = target: Voltage-gated inwardly rectifying potassium channel KCNH2 (Homo sapiens) (UniProt Q12809); test: Human Ether-a-go-go-Related Gene (hERG) channel small molecule antagonists: fluorescence cell-based qHTS assay (AID 1671200; active means well fitted curve in the direction sought with a large enough effect in the repeat runs; an effect the other way counts as inactive or inconclusive)
How it was run: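 Quantitative HTS in hERG-U2OS cells: thallium entry through the channel reports activity, read as continuous 480/540 nm fluorescence over 2 min after stimulus addition.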

Measured: Potency

Chain of Cytochrome P450 2C19 (Homo sapiens) (P33261 whole entry, looked up): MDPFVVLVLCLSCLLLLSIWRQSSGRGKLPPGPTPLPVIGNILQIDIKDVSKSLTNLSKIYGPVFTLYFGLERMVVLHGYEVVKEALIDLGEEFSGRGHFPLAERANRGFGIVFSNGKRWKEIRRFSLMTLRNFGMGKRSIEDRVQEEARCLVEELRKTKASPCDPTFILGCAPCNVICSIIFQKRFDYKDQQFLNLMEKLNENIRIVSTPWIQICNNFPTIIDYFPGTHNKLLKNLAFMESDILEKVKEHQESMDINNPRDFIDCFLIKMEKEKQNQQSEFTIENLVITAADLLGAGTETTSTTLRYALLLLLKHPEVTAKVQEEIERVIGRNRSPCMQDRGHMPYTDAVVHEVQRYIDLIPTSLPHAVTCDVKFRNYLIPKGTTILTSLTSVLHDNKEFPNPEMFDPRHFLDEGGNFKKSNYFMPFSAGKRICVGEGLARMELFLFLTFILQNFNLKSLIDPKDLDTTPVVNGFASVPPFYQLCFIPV
Chain of Voltage-gated inwardly rectifying potassium channel KCNH2 (Homo sapiens) (Q12809 whole entry, looked up): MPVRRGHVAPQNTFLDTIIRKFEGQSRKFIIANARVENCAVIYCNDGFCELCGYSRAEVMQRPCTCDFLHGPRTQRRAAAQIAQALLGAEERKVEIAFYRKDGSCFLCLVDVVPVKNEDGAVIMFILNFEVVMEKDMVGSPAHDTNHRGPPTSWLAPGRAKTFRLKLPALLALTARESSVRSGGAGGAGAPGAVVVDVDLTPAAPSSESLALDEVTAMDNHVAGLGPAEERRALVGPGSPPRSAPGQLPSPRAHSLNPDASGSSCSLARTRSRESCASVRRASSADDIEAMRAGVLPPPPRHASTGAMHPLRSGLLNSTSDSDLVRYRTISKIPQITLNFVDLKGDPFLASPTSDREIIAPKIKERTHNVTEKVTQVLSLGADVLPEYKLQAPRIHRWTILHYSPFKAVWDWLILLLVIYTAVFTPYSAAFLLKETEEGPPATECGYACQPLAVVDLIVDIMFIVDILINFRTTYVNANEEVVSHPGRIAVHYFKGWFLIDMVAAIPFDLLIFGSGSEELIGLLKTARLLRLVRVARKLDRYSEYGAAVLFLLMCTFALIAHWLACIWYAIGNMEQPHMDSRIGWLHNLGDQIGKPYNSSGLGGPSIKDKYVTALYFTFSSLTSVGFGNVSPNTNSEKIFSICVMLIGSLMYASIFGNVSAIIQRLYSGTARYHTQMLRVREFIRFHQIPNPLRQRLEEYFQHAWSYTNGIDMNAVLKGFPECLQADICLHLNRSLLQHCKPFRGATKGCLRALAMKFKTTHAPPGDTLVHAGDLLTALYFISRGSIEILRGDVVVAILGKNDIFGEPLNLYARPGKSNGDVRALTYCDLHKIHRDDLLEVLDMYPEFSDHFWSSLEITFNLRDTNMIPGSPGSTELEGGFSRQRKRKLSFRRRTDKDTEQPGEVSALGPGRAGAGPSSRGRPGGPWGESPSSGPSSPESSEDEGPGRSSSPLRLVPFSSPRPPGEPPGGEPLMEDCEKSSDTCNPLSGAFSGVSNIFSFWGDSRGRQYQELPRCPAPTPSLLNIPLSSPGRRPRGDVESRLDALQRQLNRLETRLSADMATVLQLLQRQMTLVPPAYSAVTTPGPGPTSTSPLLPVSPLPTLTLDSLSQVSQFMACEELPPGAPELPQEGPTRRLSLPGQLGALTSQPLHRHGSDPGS
Chain of Cytochrome P450 2C9 (Homo sapiens) (P11712 whole entry, looked up): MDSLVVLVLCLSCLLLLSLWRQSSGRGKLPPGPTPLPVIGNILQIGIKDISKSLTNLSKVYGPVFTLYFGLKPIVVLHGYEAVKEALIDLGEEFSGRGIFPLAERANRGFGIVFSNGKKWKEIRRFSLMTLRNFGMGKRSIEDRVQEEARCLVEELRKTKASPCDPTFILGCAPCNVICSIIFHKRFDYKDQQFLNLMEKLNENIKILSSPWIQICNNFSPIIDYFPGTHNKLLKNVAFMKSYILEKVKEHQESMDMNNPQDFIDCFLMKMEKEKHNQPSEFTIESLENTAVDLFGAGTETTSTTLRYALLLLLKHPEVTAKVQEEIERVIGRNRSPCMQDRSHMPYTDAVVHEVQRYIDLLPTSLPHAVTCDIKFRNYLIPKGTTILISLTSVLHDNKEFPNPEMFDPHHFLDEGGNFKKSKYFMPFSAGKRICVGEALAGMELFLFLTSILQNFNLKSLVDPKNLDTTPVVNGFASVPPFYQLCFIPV
Chain of Cytochrome P450 3A4 (Homo sapiens) (P08684 whole entry, looked up): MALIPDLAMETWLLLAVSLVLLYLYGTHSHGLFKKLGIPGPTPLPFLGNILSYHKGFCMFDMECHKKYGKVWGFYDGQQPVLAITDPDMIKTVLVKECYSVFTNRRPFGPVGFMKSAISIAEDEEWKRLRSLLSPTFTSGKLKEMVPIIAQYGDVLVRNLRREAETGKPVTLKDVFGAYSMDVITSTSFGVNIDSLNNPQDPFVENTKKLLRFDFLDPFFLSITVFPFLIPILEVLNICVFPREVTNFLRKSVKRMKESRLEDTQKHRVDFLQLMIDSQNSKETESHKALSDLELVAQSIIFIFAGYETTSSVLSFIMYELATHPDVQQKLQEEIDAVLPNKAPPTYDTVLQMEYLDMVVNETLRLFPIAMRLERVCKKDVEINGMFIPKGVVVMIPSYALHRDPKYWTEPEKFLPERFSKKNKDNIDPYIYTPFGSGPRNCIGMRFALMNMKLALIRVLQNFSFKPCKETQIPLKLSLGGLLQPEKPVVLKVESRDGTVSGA
Chain of Cytochrome P450 1A2 (Homo sapiens) (P05177 whole entry, looked up): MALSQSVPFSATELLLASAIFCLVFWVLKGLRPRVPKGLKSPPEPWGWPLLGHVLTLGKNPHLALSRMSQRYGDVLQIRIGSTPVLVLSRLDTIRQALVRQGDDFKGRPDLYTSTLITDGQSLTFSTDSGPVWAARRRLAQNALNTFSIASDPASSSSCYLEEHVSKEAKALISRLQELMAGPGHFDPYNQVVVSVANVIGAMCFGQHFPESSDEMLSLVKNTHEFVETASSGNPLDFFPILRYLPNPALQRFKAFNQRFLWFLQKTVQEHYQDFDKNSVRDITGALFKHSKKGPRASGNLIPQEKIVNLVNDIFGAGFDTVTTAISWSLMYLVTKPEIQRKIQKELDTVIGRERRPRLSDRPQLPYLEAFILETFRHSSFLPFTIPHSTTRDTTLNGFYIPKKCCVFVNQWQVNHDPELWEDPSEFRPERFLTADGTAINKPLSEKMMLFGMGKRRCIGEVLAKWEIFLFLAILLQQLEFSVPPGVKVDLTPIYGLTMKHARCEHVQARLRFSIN
Chain of Acetylcholinesterase (Homo sapiens) (P22303 whole entry, looked up): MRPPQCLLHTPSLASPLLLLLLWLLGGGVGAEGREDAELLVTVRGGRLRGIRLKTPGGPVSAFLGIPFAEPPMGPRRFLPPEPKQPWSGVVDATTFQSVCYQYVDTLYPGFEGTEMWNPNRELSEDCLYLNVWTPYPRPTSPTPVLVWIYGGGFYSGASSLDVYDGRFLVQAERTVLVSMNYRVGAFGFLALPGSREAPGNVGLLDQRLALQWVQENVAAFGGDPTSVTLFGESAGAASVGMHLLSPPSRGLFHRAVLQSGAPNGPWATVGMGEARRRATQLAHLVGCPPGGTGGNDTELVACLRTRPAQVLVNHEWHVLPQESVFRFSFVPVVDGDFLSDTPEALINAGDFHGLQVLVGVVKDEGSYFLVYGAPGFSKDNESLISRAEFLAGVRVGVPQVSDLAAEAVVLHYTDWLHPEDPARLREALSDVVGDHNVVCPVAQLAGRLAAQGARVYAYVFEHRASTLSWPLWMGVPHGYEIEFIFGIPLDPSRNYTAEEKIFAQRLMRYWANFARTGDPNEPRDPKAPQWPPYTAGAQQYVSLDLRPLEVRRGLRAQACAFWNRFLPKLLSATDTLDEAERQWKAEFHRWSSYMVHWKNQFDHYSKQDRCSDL

CN1C[C@H](CNC(=O)OCc2ccccc2)C[C@@H]2c3cccc4c3c(cn4C)C[C@H]21
active: [1] 3.47 µM | [2] 7.76 µM | [3] 871 nM | [4] 30.9 µM
inactive: [5] | [6] | [7]

CCCCNP(N)(N)=S
active: [8] 50.2 µM | [5] 35.6 µM
inactive: all other assays above

C/C(=C\c1ccccc1)[N+](=O)[O-]
active: [5] 35.6 µM | [6] 35.6 µM | [7] 44.8 µM
not listed: [8]
inactive: all other assays above

Clc1cccc(SC2CCNCC2)n1
inactive: [1] | [2] | [3] | [4] | [9]

CC(C)(C)C(O)C(Oc1ccc(Cl)cc1)n1cncn1 (stereo unspecified)
inactive: [1] | [2] | [3] | [4]
active: [8] 0.796 µM | [5] 33.6 µM

Nc1ccc([N+](=O)[O-])cc1[N+](=O)[O-]
active: [6] 6.92 µM
inactive: all other assays above

NNC(=O)c1cccnc1
active: [8] 71.3 µM | [6] 12.7 µM
not listed: [5] | [7]
inactive: all other assays above

O=[N+]([O-])c1ccc(F)c([N+](=O)[O-])c1
not listed: [5]
inactive: all other assays above

O=NN1CCNCC1
active: [8] 44.3 µM
inactive: [1] | [2] | [3] | [4] | [7]

C=CC[C@]1(O)CC[C@H]2[C@@H]3CCC4=CC(=O)CCC4=C3C=C[C@@]21C
active: [3] 6920 nM | [8] 9.77 µM | [5] 11 µM
not listed: [7]
inactive: all other assays above

CCCN(CCCl)c1c([N+](=O)[O-])cc(C(F)(F)F)cc1[N+](=O)[O-]
active: [8] 17.8 µM | [5] 20 µM | [6] 12.6 µM | [7] 22.4 µM
inactive: all other assays above

O=C1C(Cl)C(CCl)CN1c1cccc(C(F)(F)F)c1 (stereo unspecified)
active: [8] 8.94 µM | [6] 1 µM
not listed: [9]
inactive: all other assays above

O=S(=O)(Cl)c1ccccc1
not listed: [7]
inactive: all other assays above

N#CCC#N
active: [5] 63.3 µM
not listed: [7]
inactive: all other assays above

O=C1c2ccccc2C(=O)C1C(=O)C(c1ccccc1)c1ccccc1
active: [8] 21.9 µM | [5] 1.38 µM | [6] 15.5 µM
not listed: [9]
inactive: all other assays above

ClCc1ccccc1
not listed: [8]
inactive: all other assays above

CCOP(=O)(OCC)SCCSCC
inactive: [9] | [7]
active: [1] 3.4 µM and 7.96 µM | [2] 7.61 µM and 20 µM | [3] 3.03 µM and 10 µM | [4] 17 µM and 35.6 µM | [8] 21.4 µM and 35.6 µM | [6] 34 µM

CCCCN(N=O)C(=N)N[N+](=O)[O-]
active: [6] 40.8 µM
not listed: [7]
inactive: all other assays above

CCOP(=S)(OCC)Oc1nc(Cl)c(Cl)cc1Cl
active: [1] 35.7 µM and 35.6 µM | [2] 79.9 µM | [3] 35.7 µM and 35.6 µM | [4] 56.6 nM and 894 nM | [8] 2.25 µM and 5.03 µM | [5] 7.99 µM and 10 µM | [6] 2.53 µM and 3.56 µM | [7] 1.13 µM and 2 µM
inactive: [9]

COC(C)(C)CCC[C@H](C)C/C=C/C(C)=C/C(=O)OC(C)C
active: [8] 17.8 µM | [5] 22.4 µM | [6] 35.6 µM | [7] 20 µM
inactive: all other assays above
